Screening results as filed in PubChem.
aSyn 5UTR act: Activators via SNCA 5'UTR binding, MLPCN. 300,000 compounds, 7.1% hits. activity score, % (tested at 7.5 µM), hits read low. alpha-synuclein 5'UTR reporter, activators screen. AID 1814; in the data active = activity score below about -60%
Active calls of the source: *. These entries were drawn from the full list.

SMILES | aSyn 5UTR act
Cc1ccccc1-c1nnc(-c2ccc(Br)cc2)o1 | -175*
CCOc1ccccc1C(=O)Nc1nnc(C(C)C)s1 | -176*
Cc1c(NC(=O)Nc2cccs2)cccc1[N+](=O)[O-] | -71*
Cc1ccc2[nH]c(-c3ccccc3)cc(=O)c2c1 | 89
CC(=O)c1sc(NC(=O)c2ccc(C)c(C)c2)nc1C | -86*
CCCc1nn(C)c(C(=O)Nc2ccccc2)c1Cl | -98*
Cc1cc(C)n(-c2ccc(C(=O)Nc3sccc3C(N)=O)cc2)n1 | -139*
COc1cccc(NC(=O)c2ocnc2C)c1 | -81*
CC(C)C(=O)N1CCN(c2ccc(NC(=O)c3ccc4c(c3)OCCO4)cc2Cl)CC1 | -109*
Cc1ccnc(NC(=O)c2ccc(Cl)c(S(=O)(=O)N3CCCC3)c2)c1 | -132*
COc1ccc(/C=C/C2=NC(=C\N(C)C)/C(=O)O2)cc1 | -151*
C=CCOC(=O)c1c(C)nc2cc3c(cc2c1C)OCO3 | -101*
CCOC(=O)C1=C(CSc2nc(-c3ccccc3)ccc2C#N)OC(N)=C(C#N)C1c1ccc(OC)cc1 (stereo not drawn) | -184*
O=C(CCC1CCCCC1)Nc1ccccc1O | -163*
Cc1ccc(NC2=C/C(=N\S(=O)(=O)c3cccs3)c3ccccc3C2=O)c(C)c1 | 118
COc1ccc2nc(NC(=O)C3CCCO3)sc2c1 (stereo not drawn) | -87*
N/C(=N\OC(=O)c1ccc(Br)cc1)c1ccccc1 | -190*
CCOC(=O)Nc1ccc2c(COC(=O)c3ccccc3O)cc(=O)oc2c1 | -83*
CCOc1ccc(-c2csc(Cn3c(CN4CCN(C)CC4)nc4ccccc4c3=O)n2)cc1 | -66*
Cc1ccc(-c2csc(-c3ccncc3)n2)cc1 | -213*
CCn1c2ccccc2c2cc(NC(=O)N3CCOCC3)ccc21 | -84*
COc1ccc(/C(N)=N/OC(=O)c2ccco2)cc1OC | -142*
NC(=O)c1c(NC(=O)c2cccnc2)sc2c1CCCCC2 | -177*
Cc1ccc2c(c1)sc1nc(=O)n(-c3ccccc3)c(=O)n12 | -68*
FC(F)(F)c1cc(-c2ccco2)nc(N2CCN(c3ccccc3)CC2)n1 | -65*
SMILES | aSyn 5UTR act
COc1ccc(-c2c(-c3cc(OC)c(OC)c(OC)c3)noc2C)cn1 | 76
Cc1cccc(NC(=O)c2cnc3sccn3c2=O)c1C | -124*
O=C(N/N=C1\CCCCc2ccccc21)c1ccccn1 | -92*
CC(=O)Nc1ccccc1C(=O)C(=O)Nc1cccc(Br)c1 | -79*
O=[N+]([O-])C(/C=C(\Cl)[N+](=O)[O-])=C(N1CCCCC1)N1CCCCC1 | -69*
O=C(CSc1cn(Cc2ccccc2)c2ccccc12)N1CCOCC1 | -129*
Cc1cc(C)c2nc(C)cc(N/N=C/c3ccc(O)cc3)c2c1 | 112
O=C(Nc1ccc2ccccc2n1)C1CCCCC1 | -144*
O=C(O)[C@@H]1CCCC[C@@H]1C(=O)N1CCc2ccccc2C1CN1C(=O)c2ccccc2C1=O (stereo partly drawn) | 68
COc1ccc2oc(=O)c(C(=O)Nc3cccc(C(C)=O)c3)cc2c1 | -82*
Cc1ccc(OCc2cc(C(=O)N3CCN(c4ccccc4)CC3)no2)cc1C | -155*
Cc1c(C(=O)OC(C)C)sc(N)c1C(=O)OC(C)C | -120*
O=C(C[n+]1ccc2ccccc2c1)c1ccc(NC(=O)c2ccccc2)cc1 | -87*
CCN(CC)c1ccc(/C=N/NC(=S)NCc2ccc(OC)cc2)cc1 | -76*
c1ccc(CSCc2nc3ccccc3[nH]2)cc1 | -91*
O=C(Nc1sc(-c2ccccc2)cc1C(=O)O)c1ccccc1 | -100*
Oc1ccc(-c2nccc(-c3ccc(Cl)cc3)n2)cc1 | -84*
CCOC(=O)c1c(C)[nH]c(C=Nc2ccc(OC)cc2)c1O | -96*
CCCCNC(=O)C1CCN(Cc2ccc(OCc3ccccc3)cc2)CC1 | -219*
CC(=O)Nc1ccc(S(=O)(=O)Nc2nc3ccccc3nc2Nc2ccc3ccccc3c2)cc1 | -133*
CCn1nnc(NC(=O)c2cc3ccccc3o2)n1 | -168*
O=C(NC(=S)Nc1ccc2c(c1)OCO2)c1ccc(Cl)cc1 | -143*
COC(=O)c1ccccc1NC(=O)c1ccc(-c2ccccc2F)o1 | -129*
CCCn1c(CNc2ccc(Br)cc2)nc2ccccc21 | -119*
Cc1nn(-c2ccc(N3CCCCC3)nn2)c(C)c1CCC(=O)Nc1cccc(F)c1 | -120*
SMILES | aSyn 5UTR act
C(=N\n1cnnc1)/c1ccc(OCc2cccc3ccccc23)cc1 | -110*
O=C(c1ccc(-c2cccc(Cl)c2Cl)o1)N1CCOCC1 | -133*
CSc1nc2ccc(NC(=O)c3ccc(=O)n(C)n3)cc2s1 | -70*
COc1ccc(-c2c3c(nc4sc(C(=O)Nc5ccccc5)c(N)c24)CCC3)cc1 | -128*
Nc1c(C(=O)N/N=C/c2cccnc2)cnn1-c1ccccc1 | -67*
N/C(Cc1cccs1)=N\OC(=O)COc1ccccc1 | -77*
Cc1cc(C(=O)COC(=O)Cc2n[nH]c(=O)c3ccccc23)c(C)n1-c1ccc2c(c1)OCCO2 | -100*
CCCCCCCCCn1ccc(=N)cc1 | 82
COc1ccc(S(=O)(=O)N2CCN(C(=O)c3ccc([N+](=O)[O-])o3)CC2)cc1 | -78*
COc1ccc(N(CC(=O)Nc2ccc3c(c2)OCCO3)S(C)(=O)=O)c(OC)c1 | -71*
CCN(CC)c1ccc(NC(=O)/C=C\c2ccccc2Cl)cc1 | -190*
Cc1nc2sc(C(=O)OC(C)C)c(N)c2c(C)c1C | -190*
CCOc1ccccc1NC(=O)C(OC(=O)c1ccc(O)cc1)c1ccccc1 (stereo not drawn) | -62*
O=C(Nc1ccc([N+](=O)[O-])cc1)c1ccccc1 | -122*
COc1ccc(NC(=O)CC2CC3CCC2C3)cn1 (stereo not drawn) | -68*
CCn1cc(Br)c(C(=O)Nc2ccc(Cl)c(Cl)c2)n1 | -151*
COc1cccc(OCc2cc(C(=O)N(C)CCOc3ccc(C)cc3)no2)c1 | -133*
O=c1c(O)c(-c2ccc(O)cc2)oc2cc(O)cc(O)c12 | -100*
Cc1cc(C)c(OCC(=O)Nc2cccc(O)c2)cc1C | -114*
O=C(Cn1nnc(-c2ccc(OCc3ccccc3F)cc2)n1)N1CCOCC1 | -70*
CC(=O)c1ccc2noc(-c3cccc(C)c3)c2c1 | -99*
N#C/C(=N\Nc1ccccc1[N+](=O)[O-])C(=N)N1CCCCC1 | -112*
COc1nc(NCCN2CCOCC2)nc(Nc2ccccc2)n1 | -101*
Cc1ccc(NC(=O)CN(C)S(=O)(=O)c2cccs2)cc1F | -64*
CCOC(=O)CSC1=C(C#N)C(C)C2=C(CCCC2=O)N1 (stereo not drawn) | -62*
SMILES | aSyn 5UTR act
CCOc1ccc(/C=C/C(=O)Nc2ccccc2C(F)(F)F)cc1 | -76*
O=C(NC1CCCCCCC1)c1ccccc1O | -175*
CCOC(=O)c1ccc(NC(=O)C23CCC(C)(C(=O)O2)C3(C)C)cc1 (stereo not drawn) | -106*
Cc1ccc(NC(=O)c2ccc(CSc3nnnn3C)cc2)cc1 | -165*
O=C(CSC1=NCCS1)Nc1nc2c(s1)CCCC2 | -104*
COc1ccc2cc3c(N)nn(C(=O)c4ccccc4Cl)c3nc2c1 | 65
COc1ccc(/C=N/NC(=O)c2cnccn2)cc1O | -63*
COc1ccccc1OCC(=O)Nc1cccc(-c2nnc(-c3ccco3)o2)c1 | -87*
O=C(N/N=C/C(Br)=C\c1ccccc1)c1ccc2nc[nH]c2c1 | -90*
Cc1ccc(OCC(=O)NCc2ccccn2)c(Br)c1 | -104*
COc1ccc(N=C/C=C2\C=C(c3ccccc3)OC(C)(C)O2)cc1 | -135*
CCOC(=O)c1cc(=O)n2c(nc3ccccc32)[nH]1 | -99*
Cc1cc(NC(=O)c2ccc(C)c(C)c2)no1 | -106*
CCc1ccc(NC(=O)[C@H](C)NC(=O)C2CCN(C(=O)[C@@H](N)C(C)C)CC2)cc1 | -110*
COc1cc(C)ccc1OCc1cc(C(=O)N2CCN(C3CCCCC3)CC2)no1 | -99*
C=CCN1CCN(C(=O)CSc2ccccc2)CC1 | -103*
Cc1cc(C)c2nc(NC(=O)c3ccc([N+](=O)[O-])o3)sc2c1 | -144*
Cc1cccc(NC(=S)N=Nc2c(O)n(C)c3ccc(S(=O)(=O)N4CCOCC4)cc23)c1 | 83
O=C(CCc1ccccc1)NNc1cc(N2CCCCC2)nc(N2CCCCC2)n1 | 82
O=C(/C=C/c1ccc(OC(F)F)cc1)Nc1cccc(S(=O)(=O)NC2=NCCCCC2)c1 | -72*
O=C1C(C=NCCCN2CCCC2=O)=C(O)c2ccccc21 | -113*
Cc1ccc(/C(N)=N/OC(=O)C23CC4CC(CC(C4)C2)C3)cc1 | -185*
